Source: PubChem BioAssay AID2073 (Sanford-Burnham Center for Chemical Genomics, 2009)
In all, about 290,000 compounds went through this assay and about 570 (0.2%) were called active. Another 1% or so got no clear call; they are omitted. No stated cut-off is given here; in the data, active means inhibition mostly above about 51% (no sharp cut-off); inconclusive means no clear call, values can overlap the other calls; inactive means mostly below about 53%. Shown is part of a subset that was picked to be rich in actives.

Target: Voltage-dependent N-type calcium channel subunit alpha-1B (Homo sapiens) (UniProt Q00975)
Sequence (Q00975 whole entry, looked up): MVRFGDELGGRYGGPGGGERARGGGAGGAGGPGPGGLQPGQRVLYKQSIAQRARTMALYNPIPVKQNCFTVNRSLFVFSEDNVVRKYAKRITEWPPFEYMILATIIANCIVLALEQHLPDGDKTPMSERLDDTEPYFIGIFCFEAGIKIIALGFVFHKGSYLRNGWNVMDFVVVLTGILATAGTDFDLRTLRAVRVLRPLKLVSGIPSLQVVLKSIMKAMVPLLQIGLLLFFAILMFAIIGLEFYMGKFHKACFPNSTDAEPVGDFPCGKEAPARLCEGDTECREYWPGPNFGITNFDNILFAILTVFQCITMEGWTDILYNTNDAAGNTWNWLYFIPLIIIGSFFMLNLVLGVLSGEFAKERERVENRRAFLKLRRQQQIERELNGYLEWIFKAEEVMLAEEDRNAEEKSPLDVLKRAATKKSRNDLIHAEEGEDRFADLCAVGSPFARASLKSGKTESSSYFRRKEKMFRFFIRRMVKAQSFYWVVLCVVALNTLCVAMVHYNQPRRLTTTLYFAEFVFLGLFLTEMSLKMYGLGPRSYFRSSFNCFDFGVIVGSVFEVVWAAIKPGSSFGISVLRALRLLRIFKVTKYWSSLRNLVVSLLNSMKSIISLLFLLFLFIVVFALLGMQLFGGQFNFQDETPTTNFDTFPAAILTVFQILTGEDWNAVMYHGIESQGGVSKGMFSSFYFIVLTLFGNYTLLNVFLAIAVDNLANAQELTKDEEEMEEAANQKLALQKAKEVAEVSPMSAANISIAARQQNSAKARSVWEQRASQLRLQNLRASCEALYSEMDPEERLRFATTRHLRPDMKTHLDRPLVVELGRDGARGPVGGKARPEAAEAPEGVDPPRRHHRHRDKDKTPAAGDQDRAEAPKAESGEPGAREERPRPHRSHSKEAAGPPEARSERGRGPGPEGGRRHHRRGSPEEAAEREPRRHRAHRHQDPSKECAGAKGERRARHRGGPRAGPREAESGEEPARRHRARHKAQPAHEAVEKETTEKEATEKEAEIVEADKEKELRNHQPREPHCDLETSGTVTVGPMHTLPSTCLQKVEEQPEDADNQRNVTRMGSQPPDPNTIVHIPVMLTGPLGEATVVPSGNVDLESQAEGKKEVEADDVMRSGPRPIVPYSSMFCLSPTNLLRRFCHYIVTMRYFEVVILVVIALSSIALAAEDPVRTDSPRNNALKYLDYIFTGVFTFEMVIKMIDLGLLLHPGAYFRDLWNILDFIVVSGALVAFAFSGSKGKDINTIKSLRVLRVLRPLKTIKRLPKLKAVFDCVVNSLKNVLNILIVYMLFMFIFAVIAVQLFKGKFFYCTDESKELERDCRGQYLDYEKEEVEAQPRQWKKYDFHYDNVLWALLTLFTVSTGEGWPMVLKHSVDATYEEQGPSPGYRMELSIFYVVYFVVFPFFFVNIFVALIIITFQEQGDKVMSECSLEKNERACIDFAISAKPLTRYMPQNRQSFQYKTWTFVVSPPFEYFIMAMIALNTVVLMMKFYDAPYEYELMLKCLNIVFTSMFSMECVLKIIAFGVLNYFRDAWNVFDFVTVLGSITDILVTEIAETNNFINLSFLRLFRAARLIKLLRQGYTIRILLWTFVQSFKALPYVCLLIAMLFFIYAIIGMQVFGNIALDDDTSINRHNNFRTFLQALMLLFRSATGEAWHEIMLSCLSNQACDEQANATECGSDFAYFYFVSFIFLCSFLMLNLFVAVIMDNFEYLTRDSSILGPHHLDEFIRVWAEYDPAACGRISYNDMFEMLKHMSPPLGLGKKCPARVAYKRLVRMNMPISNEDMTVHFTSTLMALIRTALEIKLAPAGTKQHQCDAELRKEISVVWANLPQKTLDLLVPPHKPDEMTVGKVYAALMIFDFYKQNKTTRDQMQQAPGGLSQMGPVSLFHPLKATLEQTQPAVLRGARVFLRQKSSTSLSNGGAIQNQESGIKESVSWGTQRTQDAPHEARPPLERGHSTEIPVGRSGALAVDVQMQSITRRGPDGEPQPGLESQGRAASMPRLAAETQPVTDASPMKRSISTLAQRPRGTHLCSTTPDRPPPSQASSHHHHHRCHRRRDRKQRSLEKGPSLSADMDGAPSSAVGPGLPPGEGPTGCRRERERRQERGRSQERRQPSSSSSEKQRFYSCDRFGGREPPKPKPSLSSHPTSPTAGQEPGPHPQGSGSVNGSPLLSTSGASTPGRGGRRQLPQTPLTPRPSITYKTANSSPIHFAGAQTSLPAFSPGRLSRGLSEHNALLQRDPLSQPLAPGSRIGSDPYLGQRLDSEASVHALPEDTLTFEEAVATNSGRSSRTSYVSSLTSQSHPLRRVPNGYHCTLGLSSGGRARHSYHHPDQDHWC
Assay: disruptors of CaV2.2 binding to Mint1 – biochemical, HTRF (AID 2073)
Settings: HTRF protein-protein interaction, Mint1-CaV2.2, at 20 µM, stronger effect = higher value
[1] = measured here: average of repeat tests

Row | SMILES | inhibition | inhibition [1] [%]
1 | CCCCc1[nH]nc2c1C1(C(=O)N(CC)c3ccccc31)C(C#N)=C(N)O2 (centres undefined) | -5.8% (inactive) | –
2 | Oc1ccc(Br)cc1C=Nc1ccc2c3c(cccc13)CC2 | 53.5% (active) | –
3 | CSc1nc(N2CCN(CCO)CC2)c2sc3nc(-c4ccco4)c4c(c3c2n1)CCC4 | 64% (active) | –
4 | O=C(Nc1ccccc1C(=O)O)c1ccc2c(c1)C(=O)N(c1cccc([N+](=O)[O-])c1)C2=O | 11.2% (inactive) | –
5 | O=C(Nc1cccc(S(=O)(=O)N2CCOCC2)c1)c1c2c(nc3ccccc13)CCC2 | 56% (active) | –
6 | OCC1(CCCc2ccccc2)CCN(Cc2ccc(F)cc2)CC1 | -2.6% (inactive) | –
7 | Cc1ccc(N=C2NC(=O)/C(=C/C=C/c3ccco3)S2)cc1 | 36.2% (inactive) | –
8 | C/C(=N\NC(=O)c1ccccc1Cl)c1ccccn1 | 16.3% (inactive) | –
9 | COc1ccc(-n2c(C)c(C(=O)O)c3cc(OC)c4ccccc4c32)cc1 | 13.1% (inactive) | –
10 | O=S(=O)(NCc1ccccc1)NCc1ccccc1 | 0.7% (inactive) | –
11 | CC(=O)Nc1ccc(S(=O)(=O)N2CCN(S(=O)(=O)N3CCOCC3)CC2)cc1 | -2.3% (inactive) | –
12 | Cc1oc(-c2ccccc2Cl)nc1CS(=O)CC(=O)NCc1ccco1 (centres undefined) | 19.1% (inactive) | –
13 | COc1ccccc1NC(=O)C1=C(C)NC(=O)NC1c1ccccc1F (centres undefined) | 6.4% (inactive) | –
14 | CCOC(=O)c1ccc(N=c2scc(C)n2CC)cc1 | 3.7% (inactive) | –
15 | COCCNC(=O)C(c1ccc(OC)cc1)N(CCOC)C(=O)CCC(=O)Nc1nccs1 (centres undefined) | -3.6% (inactive) | –
16 | CC(C)(C)NC(=O)CN(C(=O)C1(C)CC(=O)N=C2C=CC=CN21)C1CCCC1 (centres undefined) | 9.2% (inactive) | –
17 | C[C@H]1[C@H](C)CC[C@]2(C(=O)O)CC[C@]3(C)C(=CC[C@@H]4[C@@]5(C)C[C@@H](O)[C@H](O)C(C)(C)[C@@H]5CC[C@]43C)[C@H]12 | 45.4% (inactive) | –
18 | CSc1nc(N(CCO)CCO)c2sc3nc(-c4ccco4)c4c(c3c2n1)CCC4 | 72.4% (active) | –
19 | Cc1ccc(CNC(=O)c2ccc3c(c2)NC(=O)CS3)cc1 | -5.9% (inactive) | –
20 | Cc1[nH]n(-c2ccccc2)c(=O)c1C=Nc1ccc(S(N)(=O)=O)cc1 | 0.1% (inactive) | –
21 | COc1ccc(OC)c(N=c2ssnc2Cl)c1 | 27.6% (inactive) | –
22 | O=C(/C(=N/N=C/c1ccc(O)c(O)c1O)c1ccccc1)c1ccccc1 | 66.2% (active) | –

Row | SMILES | inhibition | inhibition [1] [%]
23 | COC(=O)c1sccc1NC(=O)c1ccc(C)o1 | 19.2% (inactive) | –
24 | O=C1N=C(N2CCN(c3ccccc3)CC2)S/C1=C\c1ccco1 | 37.7% (inactive) | –
25 | CN(C)C(=O)CCC(=O)N1CCCC(N2CCN(c3cccc(C(F)(F)F)c3)CC2)C1 (centres undefined) | 5.4% (inactive) | –
26 | CCOC(=O)C1=C(Cc2ccc(F)cc2)C(=O)c2ccccc2C1=O | 76% (inactive) | 27.8
27 | CCOC(=O)C1=C(C)NC(=O)NC1c1ccc(Cl)cc1Cl (centres undefined) | -3.7% (inactive) | –
28 | CCC1Oc2ccc(C)cc2N(CC(=O)N(Cc2cccnc2)Cc2ccc(C)o2)C1=O (centres undefined) | 52.5% (active) | –
29 | N#C/C(=C\c1ccc(C(=O)O)cc1)c1nc2sc3c(c2c(=O)[nH]1)CCCC3 | 73.5% (active) | –
30 | COC(=O)N1CC(c2ccccc2)CC1=O (centres undefined) | -7.4% (inactive) | –
31 | O=C(N/N=C/c1sc(N2CCOCC2)nc1-c1ccccc1)c1cccc(S(=O)(=O)N2CCOCC2)c1 | 21.2% (inactive) | –
32 | O=C(NCc1cccnc1)NC(=O)c1ccc(Cl)cc1 | -3% (inactive) | –
33 | Cc1ccc(C(=S)NCS(=O)(=O)c2ccc(C)cc2)cc1 | 28% (inactive) | –
34 | Cc1cc2cc(C(c3nnnn3CC3CCCO3)N3CCCc4ccccc43)c(=O)[nH]c2cc1C (centres undefined) | 70% (active) | –
35 | COc1ccccc1CN(C)C(=O)c1cnc(C)cn1 | 5.7% (inactive) | –
36 | O=C(Nc1ccc2oc(-c3ccccc3F)nc2c1)c1ncn[nH]1 | 2.6% (inactive) | –
37 | CCOc1ccc(N2C(=O)CN(C)C2=S)cc1 | -2% (inactive) | –
38 | Cc1ccc(CSc2nnc(SCC(=O)N/N=C/C=C/c3ccco3)s2)cc1 | 35.3% (inactive) | –
39 | Cc1cc(C)c2nc(-c3cccnc3)cc(C(=O)Nc3ccc(S(=O)(=O)Nc4onc(C)c4C)cc3)c2c1 | 31.4% (inactive) | –
40 | Cc1ccc(-n2cccc2/C=C2/C(=N)N3C(=NC2=O)SN=C3S(C)(=O)=O)cc1Cl | 29.3% (inactive) | –
41 | O=C(NNc1nc(-c2ccccc2)cs1)c1ccccc1 | -28.9% (inactive) | –
42 | COc1ccc(C2C(Oc3ccccc3)C(=O)N2c2cc(C)ccc2C)cc1OC (centres undefined) | -3.8% (inactive) | –
43 | COc1ccc(/C=C/C(=O)NC(=S)Nc2cc3oc4ccccc4c3cc2OC)cc1 | 0.7% (inactive) | –
44 | Cc1cc(C)c(NC(=O)CN2CCN(c3ccccn3)CC2)c(C)c1 | -1.2% (inactive) | –

Row | SMILES | inhibition | inhibition [1] [%]
45 | COC(=O)c1sccc1NC(=O)c1ccc(C(C)C)cc1 | 1% (inactive) | –
46 | Cc1cc(C)c(C#N)c(N2CCN(S(=O)(=O)Cc3ccccc3)CC2)n1 | 1% (inactive) | –
47 | O=C(NCc1ccco1)c1cnc2ccccn2c1=O | 0.3% (inactive) | –
48 | NS(=O)(=O)c1ccc(NCc2c(F)cccc2Cl)cc1 | -1.1% (inactive) | –
49 | Clc1ccc(N=c2ssnc2Cl)nc1 | 38.2% (inactive) | –
50 | O=C(Nc1ccc(N2CCOCC2)cc1)Nc1ccc2nc(-c3ccco3)c(-c3ccco3)nc2c1 | 48.8% (inactive) | –
51 | Cc1ccc(C(C)C)c(OCc2ccc(C(=O)N/N=C/c3ccc(O)c(O)c3)cc2)c1 | 20.5% (inactive) | –
52 | COc1ccc(/C=C2/SC(=O)N(CCC(=O)Nc3ccc(S(=O)(=O)Nc4nccs4)cc3)C2=O)cc1 | 53% (active) | –
53 | Nc1c(C(=O)Nc2ccccc2)sc2nc3c(c(-c4ccco4)c12)CCCC3 | 2.1% (inactive) | –
54 | Cc1ccc(/C=C(\CCC(=O)O)c2nc3ccccc3s2)cc1[N+](=O)[O-] | 7% (inactive) | –
55 | COc1cc(CN(C(=O)c2ccco2)C2CCS(=O)(=O)C2)cc(OC)c1OC (centres undefined) | 11.2% (inactive) | –
56 | CCOC(=O)c1c(N2C(=O)C3CC(C)=C(C)CC3C2=O)sc(C)c1C (centres undefined) | -2.7% (inactive) | –
57 | CCCCOC(=O)/C(=C/C=C/c1ccccc1)NC(=O)c1ccccc1 | 7.4% (inactive) | –
58 | O=C(Nc1ccc(C2=NCCN2)cc1)c1ccc(C(=O)Nc2ccc(C3=NCCN3)cc2)c(Cl)c1 | 51.6% (active) | –
59 | COCc1c(C(=O)OCC(=O)NCCN2C(=O)CSC2=O)oc2ccccc12 | 1.8% (inactive) | –
60 | CCOC(=O)c1sc2nc3c(SCCC#N)cc(C(=O)c4cc(F)ccc4O)cn3c(=O)c2c1C | 43.6% (inactive) | –
61 | O=C(CSc1nnc(-c2ccccc2)o1)NC1CCS(=O)(=O)C1 (centres undefined) | -2.1% (inactive) | –
62 | Cc1ccc(/C(C#N)=C\c2ccc(N3CCOCC3)o2)cc1 | 43.4% (inactive) | –
63 | O=C(NN1C(=O)C2CC=C(Cl)CC2C1=O)c1ccncc1 (centres undefined) | 61.5% (active) | –
64 | Cc1ccccc1C(=O)NC(C(N)=O)P(=O)(OC(C)C)OC(C)C (centres undefined) | -2.5% (inactive) | –
65 | CCn1cc(C(=O)Nc2ccc(F)c(F)c2)cn1 | 8.5% (inactive) | –
66 | CC(C)Oc1cccc(C(=O)C2CCCN(C(=O)c3ccsc3)C2)c1 (centres undefined) | -8.4% (inactive) | –

Row | SMILES | inhibition | inhibition [1] [%]
67 | O=C1/C(=C/c2ccco2)CCc2ccccc21 | 15.3% (inactive) | –
68 | O=C(O)c1ccc(-n2c(=O)c3ccccc3c3ccccc3c2=O)cc1 | -2.9% (inactive) | –
69 | COc1cc(C2CC(=O)N3CN(Cc4ccccc4)CSC3=C2C#N)ccc1OCc1ccccc1 (centres undefined) | 82.7% (inactive) | 44.4
70 | O=C(CSc1nnc(SCc2ccccc2)s1)N/N=C/c1c[nH]c2ccccc12 | 44.7% (inactive) | –
71 | COC(=O)/C=C1/SC(=Nc2ccc(C)cc2C)NC1=O | 0.9% (inactive) | –
72 | CCCCn1ccnc1C | -1.1% (inactive) | –
73 | COc1ccc(N2C(=O)N(Cc3ccccc3F)c3ccccc3S2(=O)=O)cc1 | -1.5% (inactive) | –
74 | CCC(=O)N1CC2(C)CN(C(=O)CC)CC(C)(C1)C2 | -2.6% (inactive) | –
75 | CCOc1ccc(NC(=S)Nc2cccc3cnccc23)cc1 | 27% (inactive) | –
76 | Cc1cc(=O)c2ccc(Cl)cc2[nH]1 | 0.7% (inactive) | –
77 | CCc1cc2c(=O)c(-c3nc4ccccc4[nH]3)coc2c(CN2CCCCC2)c1O | 9.7% (inactive) | –
78 | CCOC(=O)C1=C(Cc2ccc(Cl)cc2)C(=O)c2ccccc2C1=O | 66.8% (inactive) | 19.3
79 | O=S(=O)(c1ccc(Cl)cc1)N1CCCCCC1 | 13.9% (inactive) | –
80 | C(=C\c1nc2ccccc2[nH]1)/c1ccccc1 | 5.8% (inactive) | –
81 | O=C(/C=C/c1ccco1)NCC1COc2ccccc2O1 (centres undefined) | 11% (inactive) | –
82 | COc1cccc(NC(=O)c2ccco2)c1 | 3.2% (inactive) | –
83 | CC(C)(C)SCCNC(=O)CN1C(=O)c2cccc3cccc1c23 | 35.7% (inactive) | –
84 | O=C(Nn1cnnc1)c1csc2ccccc12 | -11.1% (inactive) | –
85 | CN(C)C=Nc1c(Br)cc(Br)c2nonc12 | 19.7% (inactive) | –
86 | COc1ccc(-n2nc(C(=O)NCC(=O)NCc3ccc(F)cc3)c3ccccc3c2=O)cc1 | 8.9% (inactive) | –
87 | Cc1c(Cl)cccc1NC(=O)CCCN1C(=O)c2cccnc2C1=O | 3.3% (inactive) | –
88 | OCCNc1nc(-c2ccccc2)c2cc(Cl)ccc2n1 | 15.1% (inactive) | –

Row | SMILES | inhibition | inhibition [1] [%]
89 | Nc1cccc2c(=O)c3ccccc3[nH]c12 | 41.4% (inactive) | –
90 | CC(C)Cn1c(N)c(C(=O)COC(=O)c2cc(-c3ccco3)nc3ccccc23)c(=O)n(C)c1=O | 19.7% (inactive) | –
91 | Cc1ccc(N2C(=O)C3C4C=CC(CNC(=S)N5CCN(c6ccccc6)CC5)(O4)C3C2=O)cc1 (centres undefined) | 45.6% (inactive) | –
92 | Cc1ccc(S(=O)(=O)N2CCN(C(=O)c3ccc(Cl)nc3)CC2)cc1 | 3% (inactive) | –
93 | O=C(N/N=C/c1ccc[nH]1)c1ccc(O)cc1 | 38.2% (inactive) | –
94 | CC(NC(=O)C1CCCN(C(=O)N(C)C)C1)c1ccccc1 (centres undefined) | 0.8% (inactive) | –
95 | Cc1ccc(S(=O)(=O)n2c(=O)oc3ccccc32)cc1 | -5.8% (inactive) | –
96 | O=C(N/N=C/c1ccc(O)cc1O)c1ccc(CN2C(=O)c3cccc4cccc2c34)cc1 | 69.5% (active) | –
97 | CN(C)C(=O)c1ccc(NC(=O)CSc2nc3ccccc3[nH]2)cc1 | -1.1% (inactive) | –
98 | Cc1cccc(/C=N/N2CCN(c3ccccc3)CC2)c1 | -12.6% (inactive) | –
99 | CCOC(=O)c1sc2nc3c(SCC(=O)O)cc(C(=O)c4cc(F)ccc4O)cn3c(=O)c2c1C | 18.6% (inactive) | –
100 | Cc1ccc2oc(-c3ccc(NC(=O)c4ccc5c(c4)OCO5)cc3)nc2c1 | 6.7% (inactive) | –
101 | CN(C)c1nc(=NCc2ccco2)ss1 | 67.8% (active) | –
102 | O=C1N=C(N2CCN(c3ccccc3)CC2)S/C1=C/c1ccco1 | -5% (inactive) | –
103 | Cc1ccc(NC(=O)c2cc(-c3ccc(C)c(C)c3O)n[nH]2)cc1C | 12.1% (inactive) | –
104 | CC1(C)OC(=O)C(=CNc2ccccc2)C(=O)O1 | -0.4% (inactive) | –
105 | CCCN1CCC(=O)N([C@H](CO)c2ccccc2)CC1 | 5.6% (inactive) | –
106 | O=C(NCc1ccco1)c1cccn2c(=O)c3cc4ccccc4cc3nc12 | 54.4% (active) | –
